# Bioassay records deposited in PubChem by National Center for Advancing Translational Sciences (NCATS).
# This is a sample that favours compounds with a hit; in the whole collection about 2.8% have one here.
# PI4K2A block: inhibitors of human PI4K2A; Q9BTU6; purified PI4K2A, ADP-Glo luminescence, 1 h; stronger effect = lower value; activity change, negative = inhibition, % at 76.9 µM; hit rate 0.13% among 420,000; in the data active = activity change below about -50%; inconclusive = mostly about -30% to -49%
#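 ADP-Glo luminescence measured ADP generated by PI4K2A enzyme (4 ug/mL before mixing) with 1.2 mM PI substrate (pre-mix) and 300 microM ATP (pre-mix). Tris pH7.5 buffer with MgCl2, Triton X-100; 1 h reaction at ambient temperature.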
# PI5P4K alpha inh: blocks human PI5P4K alpha kinase activity | P48426 | PI5P4Kalpha enzyme, ADP-Glo luminescence, 60 min; stronger effect = lower value | max response, % | hit rate 1.2% among 330,000 | AID 652105; active = max response of -50% or lower; inconclusive = between -30% and -50%; inactive = -30% or higher; note: value at the top dose of about 77 µM
# Target sequence (P48426 whole entry, looked up): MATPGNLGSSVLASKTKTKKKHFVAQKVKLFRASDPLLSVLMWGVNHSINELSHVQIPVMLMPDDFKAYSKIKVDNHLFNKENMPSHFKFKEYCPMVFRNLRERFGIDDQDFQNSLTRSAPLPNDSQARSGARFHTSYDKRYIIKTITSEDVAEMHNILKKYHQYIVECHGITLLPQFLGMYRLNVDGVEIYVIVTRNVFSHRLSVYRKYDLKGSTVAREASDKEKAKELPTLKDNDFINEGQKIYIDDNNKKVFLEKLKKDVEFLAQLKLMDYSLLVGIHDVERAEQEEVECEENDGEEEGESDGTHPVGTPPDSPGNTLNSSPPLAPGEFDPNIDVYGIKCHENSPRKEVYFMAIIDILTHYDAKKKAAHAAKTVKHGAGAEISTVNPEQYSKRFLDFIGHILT
#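 Compounds were pin-transferred onto PI5P4Kalpha and substrate in HEPES pH 7.4 buffer with EGTA, CHAPS and 5% DMSO. ATP (5 microM final) started the reaction, which ran 60 minutes at room temperature before ADP-Glo detection.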
# Pol eta inh: DNA polymerase eta (human) inhibition; Q9Y253; recombinant Pol eta, fluorescent DNA replication assay; Potency, µM (highest dose often 114 µM), hits mostly inhibitors; hit rate 1.2% among 390,000
#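 Pol eta (10 nM) was preincubated with compounds for 15 min at room temperature, after which fluorescent replication substrate (50 nM final) was added to start the reaction. Fluorescence was read kinetically at 0 and 10 min.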
# Pol kappa inh: inhibitors of human DNA polymerase kappa. purified Pol kappa, fluorescent DNA synthesis assay, 10 min. hit rate 0.53% among 400,000. Potency, µM (top dose mostly 107 µM), usual class: inhibitors. Q9UBT6
#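 10 nM Pol kappa was preincubated with compounds for 15 min at room temperature. Reaction started with 50 nM (final) substrate. Fluorescence read kinetically at 0 and 10 min.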
# POLI inh: DNA polymerase iota (human) inhibition. Q9UNA4. Pol iota fluorescent replication assay, 10 min. Potency, µM (titrated, usually from 115 µM), usual class: inhibitors. hit rate 1% among 390,000
#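 Pol iota at 10 nM preincubated 15 min with compounds at room temperature; reaction started with fluorescent substrate, 50 nM final. Fluorescence read kinetically at 0 and 10 min; buffer-only wells as negative control.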
# Pol beta inh: blocks human DNA polymerase beta activity; AID 485314; Potency, µM (titrated, usually from 114 µM), actives largely listed as inhibitors; Pol beta primer extension/strand displacement, fluorescence kinetic; P06746; hit rate 1.3% among 340,000
#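 Kinetic readout of DNA synthesis with strand displacement by Pol beta. Compound and 10 nM enzyme sit 15 min at room temperature; 50 nM substrate starts the reaction, read immediately and at 10 min.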
# Hits are given with their value; . = inactive; ? = inconclusive; / = not tested or not shown; ! = not confirmed by another sample. Unless noted, calls come from the whole dose curve; as a rule, active = well fitted inhibition curve with a large enough effect; inconclusive = small, poorly fitted or top-dose-only effect, or another doubt; inactive = no such curve, though single readings can be large or run the other way.
SMILES,PI4K2A block,PI5P4K alpha inh,Pol eta inh,Pol kappa inh,POLI inh,Pol beta inh
CCCOc1ccc(C(=O)N(Cc2ccccc2Cl)C2CCS(=O)(=O)C2)cc1 (stereo not drawn),.,/,.,.,.,.
CCNC(=O)CSc1ncnc2sccc12,.,?,22µM,.,?,?
O=C(c1ccc(COc2ccc(F)cc2)o1)n1cc(Br)cn1,.,/,79.4µM,.,?,22.4µM
O=C(O)c1ccc(-c2ccc(/C=N/Nc3ccc([N+](=O)[O-])cc3)o2)cc1,.,-55,50µM,.,.,?
C=CCn1c(=O)[nH]c2cc(C(=O)N3CCN(c4cccc(Cl)c4)CC3)ccc2c1=O,.,-52.6,?,.,89.1µM,.
CCCCCC[C@@H](CN(CCCC)S(C)(=O)=O)c1ccccc1,.,/,/,/,/,/
CCOc1ccc(NC(=O)c2cc3nc(-c4ccc(OC)cc4)cc(C(F)(F)F)n3n2)cc1,.,/,.,.,.,.
Cc1ccc(-c2ccc(/C=C3/NC(=O)NC3=O)o2)cc1[N+](=O)[O-],.,.,?,?,50.1µM,.
CC1(C)CC[C@]2(C(=O)n3ccnc3)CC[C@]3(C)[C@H](C(=O)C=C4[C@@]5(C)C=C(C#N)C(=O)C(C)(C)[C@@H]5CC[C@]43C)[C@@H]2C1,.,?,3.5µM,.,14µM,/
COC(=O)Nc1sc2c(c1C(N)=O)CCC(C)C2 (stereo not drawn),.,.,.,.,.,.
COCCNC(=O)CSc1ncnc2sccc12,.,.,.,.,.,.
Nc1nc(N)c2c(Oc3ccc(F)cc3)cccc2n1,/,/,/,.,?,/
O=S(=O)(O)c1ccc(NN=Cc2ccccc2O)cc1,.,.,32µM,.,?,/
CCS(=O)(=O)N1Cc2ccccc2CC1C(=O)N1CCN(c2ccccc2)CC1 (stereo not drawn),.,?,15.8µM,?,?,35.5µM
CC1Cc2cc(C(=O)O)ccc2O1 (stereo not drawn),.,.,?,.,?,.
Cc1ccc(S(=O)(=O)NCC(=O)N(CC(=O)NCc2ccco2)Cc2ccco2)cc1,.,.,56.2µM,?,?,.
Cc1cc(N)ccc1-n1c(C)ccc1C,.,.,.,.,.,.
Cc1cc(C)c2c(=O)n(CC(=O)NCCCN3CCOCC3)sc2n1,.,-101,.,.,.,?
O=C1CC(/C=C/c2ccco2)=Nc2ccccc2N1,?,-73.0,.,.,?,?
Cc1cccc(NC(=O)CSc2nnc(-c3ccco3)c(-c3ccco3)n2)c1,.,-61.3,39.8µM,79.4µM,?,25.1µM
COc1cccc(OCc2cc(/C=N/Nc3ccc(C(=O)O)cc3)ccc2OC)c1,.,?,50µM,.,.,.
C#CCOCCOCCOCCNc1nc(N2CCN(C(=O)CCCCCCCCCCNC(=O)[C@H]([C@@H](C)CC)n3cc(CCCCCN)nn3)CC2)nc(N2CCN(C(=O)CCCCCCCCCCNC(=O)[C@H](CO)n3cc(CCCCCN)nn3)CC2)n1,.,-50.4,.,.,?,/
C/C(=N\NC(=O)c1c[nH]c2ccccc12)c1ccc2c(c1)OCO2,.,.,.,.,.,.
Cc1ccc(C(=O)Nc2cccc(C(=O)OCc3cc(=O)n4c5c(sc4n3)CCCC5)c2)cc1,.,/,.,.,.,.
O=C(O)Cn1c(=O)n(Cc2ccc(Br)cc2F)c(=O)c2ccc(Cl)cc21,.,/,/,/,/,/
SMILES,PI4K2A block,PI5P4K alpha inh,Pol eta inh,Pol kappa inh,POLI inh,Pol beta inh
CCOC(=O)C1=C(C)N(C[C@@H]2CC[C@@H](Cc3ccc(-c4ccccc4)cc3)O2)C(=O)NC1c1ccc(C(F)(F)F)cc1 (stereo partly drawn),.,.,.,.,.,/
O[C@@H](COc1cccc2ncccc12)CN1CCN(C2c3ccccc3[C@@H]3[C@H](c4ccccc42)C3(F)F)CC1 (stereo partly drawn),.,/,/,/,/,/
Cc1c(C(=O)O)cccc1-c1ccc(/C=N/Nc2ccc(Br)cc2)o1,.,.,22µM,.,?,?
O=C(N/N=C/c1ccc(O)cc1O)c1ccc(NC(=O)C2CCCCC2)cc1,.,.,35µM,.,?,.
O=c1c2ccc(F)cc2nc2sc(Nc3ccc4c(c3)CCC4)nn12,.,/,/,/,/,/
CC1CCC/C(=N\NC(=O)Nc2ccccc2)C1 (stereo not drawn),.,.,.,.,.,.
CC[C@@]1(O)C[C@H](O[C@H]2C[C@@H](N(C)C)[C@@H](O[C@H]3C[C@@H](O)[C@@H](O[C@H]4CCC(=O)[C@@H](C)O4)[C@@H](C)O3)[C@@H](C)O2)c2c(cc3c(c2O)C(=O)c2c(O)cccc2C3=O)[C@H]1C(=O)OC,/,/,/,4.47µM,/,/
CC(=O)N(C)c1ccc(N=Cc2c(O)ccc3ccccc23)cc1,.,.,.,.,71µM,.
O=C(c1cccs1)N(Cc1ccco1)c1ccc(O)cc1,/,/,/,.,.,/
COc1cc(OC)c(N(C)C(=O)CSc2c3c(nc4ccc(Cl)cc24)CCCC3)cc1Cl,.,/,.,.,.,.
C=C/C(C)=C/[C@@]1(C)SC(=O)C(C)=C1O,/,/,14µM,/,?,25µM
C#CCOCCOCCOCCNc1nc(N2CCN(C(=O)CCCCCCCCCCNC(=O)[C@H](CCCCN)n3cc(C)nn3)CC2)nc(N2CCN(C(=O)CCCCCCCCCCNC(=O)[C@H](CCCCN)n3cc(CCCC(=O)O)nn3)CC2)n1,.,-53.7,.,.,?,/
O=C1c2cccc3c([N+](=O)[O-])ccc(c23)C(=O)N1O,.,?,2.8µM,.,.,?
Cn1cc(NC(=O)c2cc(NC(=O)c3cc(NC=O)cn3C)cn2C)cc1C(=O)NCCC(=N)N,/,/,/,0.79µM,/,14µM
O=C(NCc1ccco1)c1sc(=S)n2c1[nH]c(=O)c1ccccc12,.,/,22.4µM,?,?,50.1µM
